Screens: PubChem BioAssay, National Center for Advancing Translational Sciences (NCATS)
uPA generation: inhibitors of cell surface uPA generation; 330,000 tested, 0.31% active; cell surface uPA generation assay, qHTS; AID 540303; Potency, µM (titrated, usually from 38.3 µM), most hits filed as inhibitors; active = well fitted inhibition curve with a large enough effect; inconclusive = small, poorly fitted or top-dose-only effect; inactive = no such curve, though single readings can be large or run the other way; tested in mouse RAW 264.7 cells; also: nearly all actives have a fitted effect of over 55% in size
GLP1R ag: GLP-1 receptor (human) agonism | AID 624172 | 380,000 tested, 0.007% active | P43220 | HEK293 GLP-1R CRE-luciferase, luminescence, 4-6 h; cells express a hypersensitive GLP-1R form | Potency, µM (series often up to 45.6 µM), actives largely listed as activators
Target sequence (P43220 whole entry, looked up): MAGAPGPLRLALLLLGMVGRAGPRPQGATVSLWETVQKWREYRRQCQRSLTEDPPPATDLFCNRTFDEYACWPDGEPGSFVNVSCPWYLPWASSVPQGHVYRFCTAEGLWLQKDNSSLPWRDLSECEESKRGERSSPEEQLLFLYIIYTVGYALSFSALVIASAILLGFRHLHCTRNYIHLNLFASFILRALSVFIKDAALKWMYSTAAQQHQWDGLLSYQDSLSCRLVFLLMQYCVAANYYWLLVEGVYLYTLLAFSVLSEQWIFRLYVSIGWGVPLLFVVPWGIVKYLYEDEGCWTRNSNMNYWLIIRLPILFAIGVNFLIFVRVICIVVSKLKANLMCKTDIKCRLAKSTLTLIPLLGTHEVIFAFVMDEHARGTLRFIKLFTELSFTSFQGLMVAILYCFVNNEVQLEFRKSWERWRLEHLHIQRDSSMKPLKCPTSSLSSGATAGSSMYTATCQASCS
Mm-Cpn inhibitor: blocks the Methanococcus maripaludis chaperonin Mm-Cpn; purified Mm-Cpn ATPase, ADP Transcreener TR-FRET; Potency, µM (titrated, usually from 76.9 µM), hits mostly inhibitors; 330,000 tested, 0.031% active; also: nearly all actives have a fitted effect of over 80% in size
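Reaction buffer contained 30 mM Tris pH 7.4, 100 mM KCl, 5 mM MgCl2 and 1 mM DTT. Mm-CPN (25 nM final) hydrolysed 10 uM ATP over 30 min at 37°C; ADP was read by HTRF.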
GLP1R cytotox: cytotoxic in the GLP-1 receptor inverse agonist counter-screen; 410,000 tested, 0.13% active; HEK293 cAMP-luciferase reporter cells, luminescence, 24 h; Potency, µM (doses to about 38.3 µM), actives largely listed as inhibitors;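 also: loss of luciferase light is scored as toxicity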
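To flag toxic compounds, the library was rerun on cells for 24 hr at 37 deg C and 5% CO2. Viability-linked luminescence was captured 12 min after adding luciferase detection reagent.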
CCT modulator: changes cytosolic chaperonin activity; activity change, % (no concentration beside the values), hits read low; purified chaperonin ATPase assay, HTRF ADP detection, 30 min; AID 651819; 360,000 tested, 0.3% active; in the data active = activity change below about -30%
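TRiC at 40 or 20 nM final (batch-dependent) in 30 mM Tris pH 7.4, 100 mM KCl, 5 mM MgCl2, 1 mM DTT, with compound at single 76 uM and 10 uM ATP, 30 min at 37 deg C. ADP detected by HTRF Transcreener, 665/615 ratio.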
GLP-1R inv ag: inverse agonists of human GLP-1 receptor; 410,000 tested, 1.6% active; AID 624417; P43220; Potency, µM (doses to about 38.3 µM), usual class: inhibitors; HEK293 GLP-1R CRE-luciferase, luminescence, 24 h; GLP-1R form is constitutively active; also: nearly all actives have a fitted effect of over 55% in size
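HEK293 cells stably co-expressing constitutively active GLP-1R and a cAMP-responsive luciferase reporter were seeded in DMEM with 10% Nu serum, given compounds after 12 h, and incubated 24 h at 37 deg C. Luminescence was then read.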
Of the large screens only hits and unclear results are named; the others gave an inactive call. Only some compounds are listed: those with a hit (about 2.2% of all), similar ones and a draw of the others. Unless noted, calls follow the shape of the dose curve; as a rule, active = well fitted curve in the direction sought with a large enough effect; inconclusive = small, poorly fitted or top-dose-only effect, or another doubt; inactive = no such curve, though single readings can be large; an effect the other way counts as inactive or inconclusive.

CC(C)c1ccc(-n2c(-c3ccccc3)c[n+]3c2CCc2ccccc2-3)cc1	uPA generation inconclusive, GLP1R cytotox inconclusive, GLP-1R inv ag inconclusive
CCN(CC)CCNC(=O)c1ccc2c(c1NCCO)C(=O)c1ccccc1C2=O	uPA generation inconclusive, GLP1R cytotox 5µM, GLP-1R inv ag inconclusive
CC#CCC(C)[C@H](O)/C=C/C1[C@H](O)C[C@@H]2C/C(=C\CCCC(=O)O)C[C@H]12 (some centres undefined)	none (no result: uPA generation, Mm-Cpn inhibitor, GLP1R cytotox, CCT modulator, GLP-1R inv ag)
O=C(CNC(c1ccccc1)c1ccccc1)NCc1ccccc1Cl	GLP-1R inv ag 10µM
CCCNC(=O)C1(C)CCCN(Cc2cccc3ccccc23)C1 (centres undefined)	GLP-1R inv ag 10µM (no result: uPA generation, Mm-Cpn inhibitor)
Cc1cccc(N(Cc2ccccc2)C(=O)CCl)c1	GLP-1R inv ag 10µM
Cc1cccc(NC(=O)CC(=O)Nc2cccc(C)c2)c1	GLP-1R inv ag inconclusive
COc1ccc(N(Cc2nnc3n2CCCCC3)C(=O)Nc2cccc(C)c2)cc1Cl	none (no result: uPA generation, Mm-Cpn inhibitor, CCT modulator)
COc1cc(C(=O)N(Cc2ccccc2)c2cccc(C)c2)ccc1OC(F)F	GLP-1R inv ag 11.2µM
Cc1c(/C=C(\C#N)C(=O)Nc2cccc(Cl)c2)c2ccccc2n1Cc1ccccc1	none (no result: uPA generation, GLP1R ag, Mm-Cpn inhibitor, CCT modulator)
CC(C)(C)c1ccc(CSc2nc(N)cc(=O)[nH]2)cc1	CCT modulator -55
CN(C)c1ccc(-c2nc3ccccc3c(=O)[nH]2)cc1	uPA generation 1.4µM, GLP-1R inv ag 8.9µM
CCOC(=O)C1(CCCc2ccccc2)CCN(C(=O)Cc2nonc2C)CC1	GLP-1R inv ag 11µM
CCOC(=O)c1cccc(NC(=O)NC(C)c2c(-n3cccc3)sc3c2CCN(C)C3)c1 (centres undefined)	GLP-1R inv ag inconclusive (no result: uPA generation, GLP1R ag, Mm-Cpn inhibitor, CCT modulator)
COc1ccccc1C1c2ccc3ccccc3c2Oc2ncn(CCN(C)C)c(=N)c21 (centres undefined)	GLP1R cytotox inconclusive, GLP-1R inv ag 2.8µM
O=C(Oc1cccc(C(=S)N2CCOCC2)c1)c1ccc([N+](=O)[O-])cc1	none
O=C(NCc1cccnc1)/C(=C\c1ccc(-c2cccc(Cl)c2)o1)S(=O)(=O)c1ccccc1	uPA generation inconclusive, GLP1R cytotox inconclusive, GLP-1R inv ag 2µM
CCC(C)NC(=O)c1cccc(NC(=O)c2nsc3ccccc23)c1 (centres undefined)	none (no result: uPA generation, GLP1R ag, Mm-Cpn inhibitor, CCT modulator)
CC(C)(C)c1nnc(N/N=C/c2cc(Br)ccc2O)n(N)c1=O	GLP1R cytotox inconclusive, GLP-1R inv ag 3.5µM
Cc1ccc(C)c(S(=O)(=O)c2nnn3c2nc(NCc2ccc4c(c2)OCO4)c2sccc23)c1	none (no result: uPA generation, GLP1R ag, Mm-Cpn inhibitor, CCT modulator)
CCCCN1CC(O)C(O)C(O)C1CO (centres undefined)	none (no result: uPA generation, Mm-Cpn inhibitor, GLP1R cytotox, CCT modulator, GLP-1R inv ag)
O=C(CCl)N(Cc1ccccc1)c1ccccc1	uPA generation inconclusive, GLP1R cytotox inconclusive, GLP-1R inv ag inconclusive
O=C1CC(=O)N(CCNc2ncc(C(F)(F)F)cc2Cl)C(=O)N1	none
COc1ccc(C(=O)C2CCCN(Cc3cc(Cl)ccc3O)C2)c(OC)c1 (centres undefined)	GLP-1R inv ag inconclusive
O=C1C(c2cccc(Br)c2)N(CCc2ccccc2)C(=O)CN1C1CCCCC1 (centres undefined)	none (no result: uPA generation, GLP1R ag, Mm-Cpn inhibitor, CCT modulator)
COc1cccc(NC(=O)Nc2ccc(C(C)(C)C)cc2)c1	GLP-1R inv ag 6.3µM
CCn1cc2nc(SCc3cccc(C)c3)n(CCc3ccccc3)c(=O)c2n1	GLP-1R inv ag 7.94µM (no result: uPA generation, GLP1R ag, Mm-Cpn inhibitor, CCT modulator)
COc1ccc(-c2nnc(SCC(=O)Nc3ccccc3OC)o2)cc1	none
Cc1noc(C)c1CCC(=O)NC1CCCN(Cc2ccc(Cl)cc2)C1 (centres undefined)	none
CCOC(=O)c1c(C)[nH]c(C)c1S(=O)(=O)N1CCC(C(=O)Nc2ccccc2CC)CC1	none (no result: uPA generation, GLP1R ag, Mm-Cpn inhibitor, CCT modulator)
COc1ccc(C(=O)NC2CCCN(Cc3ccc(Cl)cc3)C2)c(OC)c1 (centres undefined)	GLP-1R inv ag 7.9µM
CC(C)C1N=C(c2ccc3c(c2)OCO3)CC(c2ccccc2O)N1 (centres undefined)	uPA generation 10µM, GLP1R cytotox inconclusive, GLP-1R inv ag 11µM
CC(C)CCNC(=O)C1CCC(Cn2c(=O)c3sccc3n(CC(=O)NC(C)C)c2=O)CC1 (centres undefined)	none (no result: uPA generation, GLP1R ag, Mm-Cpn inhibitor, CCT modulator)
COc1cccc(NC(=O)Nc2ccncc2)c1	uPA generation inconclusive
CC(C)(c1ccccc1)c1ccc(OCC2CO2)cc1 (centres undefined)	CCT modulator -30
